HIV RNase H inh: blocks HIV-1 RNase H cleavage of RNA/DNA duplex | inhibition, % at 10 µM | AID 565 | 65,000 compounds, 1.9% hits | P04585 | RT-RNase H RNA/DNA duplex cleavage, fluorescence; in the data active means inhibition above about 50%
RmlCD inh mix: inhibitors of RmlC and RmlD coupled enzymes; RmlC/RmlD coupled enzyme inhibition, 384-well mixture HTS; inhibition, % at 5.5 µM; 110,000 compounds, 0.39% hits; AID 1532; in the data active means inhibition above about 30%, passing the limit was not always enough; inconclusive means no clear call, values can overlap the other calls
RmlCD artifact: RmlC/RmlD fluorescence artifact, counter-screen; shares compounds with RmlCD inh mix; RmlC/RmlD assay fluorescence artifact counter-screen; calls only; 360 compounds, 96% hits; call rule not given here;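 further: compound alone with no enzyme and no substrates present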
Numbers stand for hits; i = inactive; ? = inconclusive; nt = not tested or not shown; + = active, no number. Only a selection was taken, and hits are over-represented in it overall.

SMILES | HIV RNase H inh | RmlCD inh mix | RmlCD artifact
OCC1CCCN1C(=S)Nc1ccccc1 (centres undefined) | nt | i | nt
CC(/C=C(\NC(=O)c1ccccc1)C(=O)N=Nc1c(O)[nH]c2ccc(C)cc12)=C\c1ccccc1 | nt | i | nt
C=CCOC(=O)C1=C[C@@H](c2ccc(Br)cc2)C[C@@H](OCc2ccc(CO)cc2)O1 | nt | i | nt
CCCc1cc(NCC2CCCO2)n2c(nc3ccccc32)c1C#N (centres undefined) | nt | 102 | +
Cc1cccn2c(=O)c3cc(C(=O)NC4CCCCC4)c(=N)n(CCN4CCOCC4)c3nc12 | i | nt | nt
CCNC(=O)c1sc(=S)n(-c2ccc(C)cc2)c1N | nt | i | nt
CSc1nc2c(cnn2-c2ccc(C)c(C)c2)c(=O)[nH]1 | i | i | nt
C=CCn1c(=O)/c(=C\c2ccsc2)s/c1=C(/C#N)C(=O)NCCN1CCOCC1 | i | i | nt
O=C(O)CCNC(=O)c1ccc(N=Nc2ccc(O)c(C(=O)O)c2)cc1 | nt | i | nt
O=C(Nc1ccc2oc(-c3ccncc3)nc2c1)c1cccs1 | i | i | nt
COc1cc(CCCN2C(N)=NC[C@H]2Cc2ccc(O)cc2)cc(OC)c1OC | nt | i | nt
COc1ccc(-c2c[n+]3c4n2CCCCC4=C(c2ccccc2)C3)cc1 | nt | 91 | +
COc1ccc(-c2cn3cccnc3n2)cc1NC(=O)c1ccc(Br)o1 | i | i | nt
CCOC(=O)c1sc(=S)n(-c2ccccc2)c1N | nt | i | nt
CC(=O)c1ccc(/C=C/c2nc3ccccc3n2C)o1 | nt | nt | +
COc1ccc(-c2cc(=NCCC(=O)O)c3cc(C)ccc3o2)cc1 | nt | nt | +
CCC(C(=O)N1CCc2ccccc2C1)n1nc(C)n2c(cc3occc32)c1=O (centres undefined) | i | i | nt
COCOc1ccc(C=O)c(OCOC)c1 | nt | i | nt
O=S(=O)(NCc1cc(-c2ccccc2Cl)no1)c1ccc(Cl)cc1 | nt | i | nt
CCC(C)(C)n1nnnc1C(c1ccc(C)cc1)N(Cc1ccco1)Cc1cccs1 (centres undefined) | nt | i | nt
CC(=O)Oc1ccc2ccc(=O)oc2c1 | nt | + | +
CC1(O)c2ccccc2C(=O)N1Cc1ccccc1 (centres undefined) | i | i | nt
Cc1ccc(C2CC(=O)N3CN(Cc4ccco4)CSC3=C2C#N)cc1 (centres undefined) | i | i | nt
Cc1cc(-n2c(=O)c(C#N)cc3c(=O)n4cccc(C)c4nc32)no1 | i | 47 | +
CC1(C)CC(=O)C(/C=N/c2ncccc2C(=O)O)=C(O)C1 | i | i | nt
SMILES | HIV RNase H inh | RmlCD inh mix | RmlCD artifact
Cc1cccc(-n2c(=O)c(C#N)cc3c(=O)n4ccccc4nc32)c1 | nt | 83 | +
COCCOC(=O)c1c(N)n(Cc2ccccc2)c2nc3ccccc3nc12 | i | i | nt
CCCC(C(=O)NC1CCCC1)N(C(=O)Cn1nnc(-c2ccc(C)o2)n1)c1ccccc1OC (centres undefined) | i | i | nt
COc1cc(C)c(C(C)C)cc1S(=O)(=O)NCCCn1ccnc1 | i | i | nt
Cc1cccc(N(CC(=O)NCc2ccc3c(c2)OCO3)C(=O)CCC(=O)Nc2ccccn2)c1 | i | i | nt
Cn1c(SCC(=O)Nc2ccc3c(c2)OCCO3)nnc1-c1ccccn1 | i | i | nt
CCOC(=O)c1c(C)noc1CP(=O)(c1ccccc1)c1ccccc1 | i | i | nt
COCCCn1c(=N)c(C(=O)NC2CCCCC2)cc2c(=O)n3ccccc3nc21 | nt | 49 | +
O=C(NCC1CC1)C1(C(F)(F)F)CC(CCCO)CCCO1 (centres undefined) | nt | i | nt
Cc1cc(C(=O)OCCO)c(C#N)c(N)n1 | i | 46 | +
CCCCOCCCn1c(N)c(C(=O)OCCOC)c2nc3ccccc3nc21 | i | 57 | +
Cc1ccc(-c2nnc(N3CCCCC3)c3ccccc23)cc1S(=O)(=O)N1CCN(C)CC1 | i | i | nt
COC(=O)c1ccc2c(c1)C(C)(C)C(/C=C/c1ccc(OC)c(OC)c1OC)=[N+]2C | nt | 45 | +
COc1ccc(C2CNC(=O)C2)cc1OC1CCCC1 (centres undefined) | i | i | nt
COCCCn1cnc2oc3nc4ccccc4nc3c2c1=O | i | 50 | +
CCOC(=O)C1=C(CSc2nc(-c3ccccc3)ccc2C#N)OC(N)=C(C#N)C1c1cccnc1 (centres undefined) | nt | 45 | +
CCCc1cc(=O)n2c([nH]c3ccccc32)c1C#N | nt | 39 | +
Cc1cccn2c(=O)c3cc(C(=O)NC4CCCC4)c(=N)n(C4CCCC4)c3nc12 | i | 79 | +
CCCc1cc(-n2cnc3ccccc32)n2c(nc3ccccc32)c1C#N | nt | i | nt
Cc1cc(C(F)(F)F)c(C#N)c(=O)[nH]1 | nt | 32 | +
CCc1ccc2[nH]c(=O)c(C(c3nnnn3CC3CCCO3)N3CCCc4ccccc43)cc2c1 (centres undefined) | i | i | nt
CC(=O)Oc1ccc2cc(-c3nc4ccccc4n3C)c(=O)oc2c1 | i | nt | +
O=C1NCCCC1C(=O)N1CCN(C(=O)C2CCCNC2=O)CC1 (centres undefined) | i | nt | nt
CCCn1c(=N)c(C(=O)NC2CCCC2)cc2c(=O)n3cccc(C)c3nc21 | nt | 43 | +
c1csc(-c2nc3nc4ccccc4nc3n2Cc2ccc3c(c2)OCO3)c1 | i | i | nt
SMILES | HIV RNase H inh | RmlCD inh mix | RmlCD artifact
COc1ccc2c3c(c(=O)oc2c1OCC(N)=O)CCCC3 | i | 32 | +
CCOC(=O)/C(C#N)=C/C1=C(N2CCCC2)CC(C)(CC)OC1 (centres undefined) | nt | i | nt
O=C(O)c1cccc(NC(=S)NC(=O)C(c2ccccc2)c2ccccc2)c1 | nt | i | nt
CCOC(=O)C(C)S(=O)(=O)c1ccc(C(F)(F)F)cn1 (centres undefined) | nt | i | nt
Oc1ccccc1/C=N/c1c(-c2ccco2)nc2ccccn12 | i | 39 | +
CC1CN(C(=O)c2cc3c(=O)n4ccccc4nc3s2)CC(C)O1 (centres undefined) | i | 53 | +
Cc1ccc(-n2c(=O)c(C#N)cc3c(=O)n4ccccc4nc32)cc1 | i | nt | nt
N=c1c(C(=O)NC2CCCC2)cc2c(=O)n3ccccc3nc2n1C1CCCC1 | i | 85 | +
CC1(C)[C@@H](O)CC[C@]2(C)C3C(O)C=C4[C@H]5C[C@@](C)(C(=O)O)CC[C@]5(C)CC[C@]4(C)[C@]3(C)CC[C@@H]12 (some centres undefined) | nt | i | nt
c1cc(-c2cc3cc(N4CCOCC4)ccc3o2)cs1 | nt | i | nt
O=c1[nH]c(=O)n(Cc2ccco2)c2c1C(C(F)(F)F)(C(F)(F)F)N=C(CCC1CCCCC1)N2 | nt | i | nt
CCc1ccc(-c2cc(C(F)(F)F)n3nc(C(=O)Nc4c(C)nn(Cc5ccccc5C)c4C)cc3n2)s1 | nt | i | nt
CCN(CC)C(=O)CC(c1cc(OC)c(OC)c(OC)c1)c1c(OC)cc(OC)c2c(-c3ccccc3)cc(=O)oc12 (centres undefined) | nt | i | nt
N#Cc1c(N2CCCCC2)nc(N)c2c(N)nc3c(c12)CC(c1ccccc1)O3 (centres undefined) | nt | i | nt
Nc1c(C(=O)Nc2ccc(Br)cc2)sc2nc(-c3ccco3)ccc12 | nt | i | nt
COc1ccc(S(=O)(=O)N2CCN(c3nc4ccccc4nc3-n3nc(C)cc3C)CC2)cc1 | i | i | nt
O=C(CSc1n[nH]c(-c2ccncc2)n1)c1ccccc1 | i | i | nt
COC(=O)Cc1c(C)c2ccc(O)c(CN3CCCC(C)C3)c2oc1=O (centres undefined) | nt | 96 | +
Cc1ccc(NC(=O)c2oc3ccccc3c2NC(=O)c2ccc3c(c2)OCO3)cc1 | i | i | nt
